High-throughput results (PubChem BioAssay)
KCNQ2 inh = rat KCNQ2 potassium channel inhibitors, primary screen, cell-based, CHO-K1, FluxOR thallium flux, B-score; Potassium voltage-gated channel subfamily KQT member 2 (Rattus norvegicus), O88943; 20 min; hits give low values; B-score at 10 µM; hit rate 1.1% among 310,000; AID 2156, 2009;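 active means fluorescence ratio B-score at most minus 3 library SDs, with starting brightness B-score within 2 library SDs, cut at about -5.5 in these data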
Target sequence (O88943 whole entry, looked up): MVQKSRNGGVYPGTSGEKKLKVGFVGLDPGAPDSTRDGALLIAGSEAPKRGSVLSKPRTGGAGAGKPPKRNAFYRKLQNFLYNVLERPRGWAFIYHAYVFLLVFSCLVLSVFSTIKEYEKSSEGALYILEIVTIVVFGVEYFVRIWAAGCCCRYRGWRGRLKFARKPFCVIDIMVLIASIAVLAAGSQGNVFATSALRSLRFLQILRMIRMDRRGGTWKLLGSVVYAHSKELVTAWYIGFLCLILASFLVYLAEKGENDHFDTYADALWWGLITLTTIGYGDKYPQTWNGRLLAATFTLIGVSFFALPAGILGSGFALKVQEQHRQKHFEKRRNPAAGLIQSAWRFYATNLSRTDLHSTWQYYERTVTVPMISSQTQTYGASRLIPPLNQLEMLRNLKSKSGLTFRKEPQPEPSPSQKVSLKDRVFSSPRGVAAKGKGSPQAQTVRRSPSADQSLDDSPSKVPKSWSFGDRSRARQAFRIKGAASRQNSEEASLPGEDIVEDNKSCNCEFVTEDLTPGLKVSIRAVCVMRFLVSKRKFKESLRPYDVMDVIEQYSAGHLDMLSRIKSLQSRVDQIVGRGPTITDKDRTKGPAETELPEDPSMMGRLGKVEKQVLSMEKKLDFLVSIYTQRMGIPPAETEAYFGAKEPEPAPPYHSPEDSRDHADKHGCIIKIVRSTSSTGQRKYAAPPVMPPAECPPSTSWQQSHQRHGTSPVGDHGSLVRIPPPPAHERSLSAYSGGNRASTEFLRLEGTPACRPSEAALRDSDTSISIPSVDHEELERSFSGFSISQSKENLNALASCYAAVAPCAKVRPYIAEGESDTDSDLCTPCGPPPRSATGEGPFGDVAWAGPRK
KCNQ2 pot = potentiators of rat KCNQ2 potassium channel; CHO-K1 KCNQ2, FluxOR thallium flux fluorescence; hits give high values; B-score at 10 µM; Potassium voltage-gated channel subfamily KQT member 2 (Rattus norvegicus), O88943; hit rate 0.54% among 310,000;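 active means fluorescence ratio B-score at least 3 SD of library B-scores, with initial fluorescence B-score within 3 of them, cut at about 5.3 in these data; same plate scores as AID 2156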;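 further: B-score of peak minus minimum over baseline fluorescence ratio after K+ and Tl+ stimulus; positive B-score means potentiation of KCNQ2 with more thallium influx and brighter signal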
Numbers without * were called inactive. The list is not random: actives were taken first. Their share in the collection is about 1.6%.

Cc1cc(Br)c(NC(=O)CCl)c(Br)c1 was read as KCNQ2 inh inactive and KCNQ2 pot 6*.
`N#Cc1c(NCCN)nc(-c2ccco2)c2c1CCCC2` gave KCNQ2 inh inactive.
Screening Cc1cccc(N2CCN(C(=O)C(C)n3nc(C)n4c(cc5occc54)c3=O)CC2)c1C (configuration not stated) returned KCNQ2 inh -6.1* and KCNQ2 pot -6.1.
O=C(CSc1ncccn1)Nc1ccc2c(c1)CCC2 was read as KCNQ2 inh inactive and KCNQ2 pot 1.
O=C(c1ccc(NS(=O)(=O)c2ccccc2)cc1)N1CCOCC1 was read as KCNQ2 inh inactive.
For Cc1cc(NC(=O)CSc2nc3c(C)cccc3cc2C)no1 the results were KCNQ2 inh inactive and KCNQ2 pot 2.
`CCC(CC)C(=O)c1c[nH]c(C(=O)N2CCN(c3ccccc3F)CC2)c1` gave KCNQ2 inh inactive.
Screening Cc1ccc2nc(NC(=O)CN3C(=O)NC4(CCCCC4)C3=O)sc2c1 returned KCNQ2 inh inactive.
Screening CCOc1ccc2nc(SCC(=O)N3CCCc4ccccc43)sc2c1 returned KCNQ2 inh inactive.
`Cc1cc2[nH]c(=O)c(=O)[nH]c2cc1S(=O)(=O)Nc1cccc(C)c1C` gave KCNQ2 inh inactive.
Cn1c(Cc2cccs2)nnc1SCC(=O)N1CCCc2ccccc21 was read as KCNQ2 inh inactive.
Screening CCCNC(=O)c1ccc(N2CCC3(CC2)CC(c2ccccc2)=NO3)c(NC(=O)Cc2ccc(F)cc2)c1 returned KCNQ2 inh inactive.
Screening COc1ccc(NC(=O)c2ccccc2OCc2c(C)noc2C)cc1OC returned KCNQ2 inh inactive and KCNQ2 pot 0.05.
For CCCc1ccc(OCc2ccc(C(=O)N3CCN(c4ccccn4)CC3)o2)c(OC)c1 the results were KCNQ2 inh -5.9* and KCNQ2 pot -5.9.
For Cc1ccccc1CSCCNC(=O)CSCc1ccc([N+](=O)[O-])cc1 the results were KCNQ2 inh -6.4* and KCNQ2 pot -6.4.
`CC1CCCCN1S(=O)(=O)c1ccc2c(c1)C(C)(C)C(=O)N2C` (configuration not stated) gave KCNQ2 inh inactive and KCNQ2 pot 0.88.
Cc1cc(Br)ccc1OCC(=O)N(Cc1nc(-c2ccccc2)no1)C(C)C was read as KCNQ2 inh -6* and KCNQ2 pot -6.
Screening Cc1nn(C)cc1S(=O)(=O)N1CCCCC1C (configuration not stated) returned KCNQ2 inh inactive.
Screening CC(NC(=O)CCCCCN1C(=O)c2ccccc2C1=O)c1ccc2c(c1)CCCC2 (configuration not stated) returned KCNQ2 inh inactive and KCNQ2 pot 4.2.
For COc1ccc(C(C)=O)cc1COC(=O)CSCC(=O)Nc1ccc(C)cc1 the results were KCNQ2 inh inactive.
OC[C@H]1O[C@H](OC[C@H]2O[C@H](OC[C@H]3O[C@H](O[C@]4(CO)O[C@H](CO)[C@@H](O)[C@@H]4O)[C@H](O)[C@@H](O)[C@@H]3O)[C@H](O)[C@@H](O)[C@H]2O)[C@H](O)[C@@H](O)[C@H]1O was read as KCNQ2 inh inactive.
For Cc1ccc(N2CCN(C(=O)c3cc(COc4c(C)cccc4C)on3)CC2)c(C)c1 the results were KCNQ2 inh inactive.
For Cc1cc(OCC(=O)N[C@@H](CSCc2ccccc2)C(=O)O)c2c(C)c(C)c(=O)oc2c1 the results were KCNQ2 inh inactive and KCNQ2 pot 0.86.
`CCCn1c(NCc2ccccn2)nc2ccccc21` gave KCNQ2 inh inactive and KCNQ2 pot 1.9.
For CCn1c(NCc2cc(Cl)ccc2O)nc2ccccc21 the results were KCNQ2 inh -5.6* and KCNQ2 pot -5.6.
Oc1ccccc1CN1CCC(C(O)(c2ccccc2)c2ccccc2)CC1 was read as KCNQ2 inh inactive.
CNCCCOc1cc(C)cc(C)c1C was read as KCNQ2 inh inactive and KCNQ2 pot 1.1.
Screening CC1CCN(C(=O)CSc2nnc3ccc(-c4cccnc4)nn23)CC1 returned KCNQ2 inh inactive.
`CCN1CCN(C(=O)c2cnn3c(C(F)F)cc(-c4ccc(C)cc4)nc23)CC1` gave KCNQ2 inh inactive and KCNQ2 pot 0.37.
Screening Cc1cc2cccc(C)c2nc1SCC(=O)NCC1CCCO1 (configuration not stated) returned KCNQ2 inh inactive and KCNQ2 pot 0.98.
CC(C)C1=CC2=CCC3C(C)(C(=O)O)CCCC3(C)C2CC1 (configuration not stated) (tested in a mixture with another compound) was read as KCNQ2 inh -5.8* and KCNQ2 pot -5.8.
`CCN(CCNC(=O)C1CCCN(Cc2nc(-c3ccc(OC)cc3)oc2C)C1)c1ccccc1` (configuration not stated) gave KCNQ2 inh -8.7* and KCNQ2 pot -8.7.
`CCN1C(c2ccccc2)C(C)C(=O)C(C)C1c1ccccc1` (configuration not stated) gave KCNQ2 inh -8.4* and KCNQ2 pot -8.4.
Screening CN(C)CCCN(C(=O)c1cc2cc([N+](=O)[O-])ccc2s1)c1nc2cc3c(cc2s1)OCCO3 returned KCNQ2 inh inactive.
`CCN(CC)CCN1C(=O)C(=O)/C(=C(/O)c2ccc(OC(C)C)cc2)C1c1cccs1` (configuration not stated) gave KCNQ2 inh inactive.
For COc1ccc(-c2nnc(Nc3nc4c(OC)cccc4s3)o2)cc1 the results were KCNQ2 inh inactive and KCNQ2 pot 5.5*.
Screening COc1ccc(N2CCOCC2)c(NC(=O)c2cc3ccccc3o2)c1 returned KCNQ2 inh -7.3* and KCNQ2 pot -7.3.
CC(NC(=O)NC1CCCCC1)c1ccccc1 (configuration not stated) was read as KCNQ2 inh inactive and KCNQ2 pot 13*.
COc1cccc(CN2C(=O)CCC2(C)C(=O)NCCc2ccc(OC)c(OC)c2)c1 (configuration not stated) was read as KCNQ2 inh inactive.
For CC(C)CCn1nnnc1CN1CCN(C(c2ccccc2)c2ccccc2)CC1 the results were KCNQ2 inh -5.7* and KCNQ2 pot -5.7.
Screening COCC(C)NC(C(=O)Nc1cccc(C(C)=O)c1)c1ccccc1 (configuration not stated) returned KCNQ2 inh inactive and KCNQ2 pot 0.75.
For Cc1cc(C(C)(C)C)oc1C(=O)N(CC(=O)NC1CCCC1)c1c(C)cccc1C the results were KCNQ2 inh -7* and KCNQ2 pot -7.
For c1ccc2sc(SCc3ccc(-c4nnco4)cc3)nc2c1 the results were KCNQ2 inh -7.1* and KCNQ2 pot -7.1.
For CC1CCCN(C(=O)c2ccc([N+](=O)[O-])o2)C1 (configuration not stated) the results were KCNQ2 inh inactive.
Cc1ccc2nc(-c3cccnc3)cc(C(=O)Nc3ccc(F)cc3C)c2c1 was read as KCNQ2 inh inactive.
For CCCn1c(/C=C/c2ccccc2)nc2ccccc21 the results were KCNQ2 inh -6.1* and KCNQ2 pot -6.1.
For CCN(CC)CCN1C(=O)C(O)=C(C(=O)c2cc3cccc(OC)c3o2)C1c1cccs1 (configuration not stated) the results were KCNQ2 inh inactive.
For CCOc1cc(CNc2ccc(N(C)C)cc2)cc(Br)c1OCC(=O)NC(C)(C)C the results were KCNQ2 inh inactive.
